{"source": "ChEMBL document CHEMBL3988442", "about": "“University of Dundee, Small-Polar-MMV Screening Library” (2021)", "note": "Out of some 48,000 compounds screened, about 13,000 (27%) showed an effect of 50% or more. The list shows a part of the results.", "data": [{"tested_on": "Wolbachia pipientis", "assay": "Anti-Wolbachia Cell-Based Screen", "assay_type": "functional", "set-up": "scale not given: in the data most compounds retested in dose-response had high values", "settings": "5 µM", "units": {"Percent Effect": "%"}, "values": [{"smiles": "CCn1c(C2CCCN2Cc2noc(C(C)(C)C)n2)nc2ccccc21", "note": "(centres undefined)", "Percent Effect": 117.3}, {"smiles": "O=C(NCC(F)(F)F)C(c1cccnc1)N1CCOCC1", "note": "(centres undefined)", "Percent Effect": -10.65}, {"smiles": "CCCOc1ccc(NC(=O)NCCC(=O)N(C)C)cc1Cl", "Percent Effect": -12.35}, {"smiles": "COCCN(c1ccncc1)S(=O)(=O)c1cc(C)cc(F)c1", "Percent Effect": -2.462}, {"smiles": "OCC1CCCN1c1cc(N2CCN(c3ccccn3)CC2)ncn1", "note": "(centres undefined)", "Percent Effect": 2.004}, {"smiles": "Cl.c1cncc(CNCc2cccs2)c1", "Percent Effect": 109.5}, {"smiles": "COc1cc(-c2nccn2CCn2cccn2)cc2c1OCO2", "Percent Effect": -19.98}, {"smiles": "O=C(NC1CCCC1)c1nc2c(o1)CN(CCO)C2", "Percent Effect": 4.983}, {"smiles": "O=C(CSCc1ccccn1)N(Cc1ccsc1)C1CC1", "Percent Effect": -10.63}, {"smiles": "CN1CCC(N[C@@H]2CO[C@H](CNC(=O)c3cccs3)[C@H]2O)CC1", "Percent Effect": -3.68}, {"smiles": "O=C(O)Cn1ccc(=O)c2ccccc21", "Percent Effect": 101.5}, {"smiles": "Cc1ccc(F)c(S(=O)(=O)N2CCCC2c2ccncc2)c1", "note": "(centres undefined)", "Percent Effect": 113.4}, {"smiles": "Cc1nc[nH]c1CN1CCn2nc(CN3Cc4ccccc4C3)cc2C1", "Percent Effect": 5.533}, {"smiles": "Cc1ccc(S(=O)(=O)N2CC[C@@H]3C[C@H](NC(=O)c4ccncc4)[C@@H]32)cc1", "Percent Effect": 124.2}, {"smiles": "Cc1ncncc1-c1ccnc(N)n1", "Percent Effect": 103.4}, {"smiles": "Cc1nnc(C(C)N2CCCN(Cc3noc(C4CC4)n3)CC2)o1", "note": "(centres undefined)", "Percent Effect": 5.084}, {"smiles": "Cc1cncc(C(=O)N2CCCCC2c2nc(C)cs2)c1", "note": "(centres undefined)", "Percent Effect": 6.279}, {"smiles": "COCCCn1ccnc1-c1cnc(OC)nc1", "Percent Effect": -18.72}, {"smiles": "CN(C)CC(=O)N1CCC2(CC1)COCCN(c1ncccn1)C2", "Percent Effect": 104.4}, {"smiles": "COc1ccc(CNC[C@H]2COCc3nc4cccnc4n32)cn1", "Percent Effect": 2.273}, {"smiles": "Cc1ncc2c(n1)CN(Cc1ncc(C(C)(C)C)o1)CC2", "Percent Effect": 13.07}, {"smiles": "CC(C)CC1(C(=O)NCc2nncn2C2CC2)CCC1", "Percent Effect": -7.53}, {"smiles": "CC1CCN(Cc2cc(=O)[nH]c(=O)[nH]2)CC1", "Percent Effect": -40.44}, {"smiles": "CCC(C)(CC(=O)OC)NC(=O)c1cccc(F)c1F", "note": "(centres undefined)", "Percent Effect": 0.5787}, {"smiles": "O=C(NCc1csc(-c2cccs2)n1)C1NCCc2[nH]cnc21", "note": "(centres undefined)", "Percent Effect": -2.948}, {"smiles": "Cc1nc(C)n(CC2CN(Cc3nccs3)Cc3nccn3C2)n1.O=C(O)C(F)(F)F", "note": "(centres undefined)", "Percent Effect": -6.636}, {"smiles": "O=C(CCc1ccsc1)N1CCC(N2CCNC2=O)CC1", "Percent Effect": 88.84}, {"smiles": "Cc1cnn(C2CN(CC(O)c3ccc4c(c3)OCCO4)C2)c1", "note": "(centres undefined)", "Percent Effect": -3.679}, {"smiles": "COC1CN(C(=O)Nc2ccccc2)CCC(=O)N(C)c2ccccc21", "note": "(centres undefined)", "Percent Effect": 93.19}, {"smiles": "Cc1cc(C(=O)N2CCCCC2C)ccc1NC(=O)N1CCOCC1", "note": "(centres undefined)", "Percent Effect": 99.93}, {"smiles": "COc1ccccc1CNC(=O)C1=NN(c2ccc(C)cc2)C(=O)CN1", "Percent Effect": 1.348}, {"smiles": "O=C(c1ccc2c(c1)OCO2)N1CCN2C(=O)NC[C@H]2C1", "Percent Effect": 6.694}, {"smiles": "CC(=O)Nc1nc(C(=O)NCCOc2cccc(C)c2)cs1", "Percent Effect": 7.237}, {"smiles": "Cc1nnc(CN2CCCC2c2ccc(Cl)c(Cl)c2)o1", "note": "(centres undefined)", "Percent Effect": -0.8555}, {"smiles": "O=C(O)C(F)(F)F.O=C(O)C(F)(F)F.O=C(O)[C@]12CCCN(Cc3ccncc3)C[C@H]1CN(c1ncccn1)C2", "Percent Effect": 1.194}, {"smiles": "CC(C)Oc1cc(N2C[C@@H](C)O[C@@H](C)C2)nc(N)n1", "Percent Effect": -18.9}, {"smiles": "Cc1noc(-c2cccnc2N(C)Cc2ccc([S+](C)[O-])cc2)n1", "note": "(centres undefined)", "Percent Effect": 9.143}, {"smiles": "Cn1cc(C(=O)N2CC[C@@H]3[C@@H]2CCN3c2ncc(F)cn2)cn1.O=C(O)C(F)(F)F", "Percent Effect": 3.256}, {"smiles": "CS(=O)(=O)NC[C@H]1OC[C@@H]2CCN(Cc3ccc(F)cc3)C[C@@H]21.O=C(O)C(F)(F)F", "Percent Effect": -22.2}, {"smiles": "COCCC1CN(c2nc(-c3ccccc3)nc3c2CCNC3)CCO1", "note": "(centres undefined)", "Percent Effect": -17.27}, {"smiles": "Clc1ccc(C2NCCc3cc4c(cc32)OCCO4)cc1", "note": "(centres undefined)", "Percent Effect": 60.9}, {"smiles": "CC(NCCn1cccn1)c1cc(F)ccc1F", "note": "(centres undefined)", "Percent Effect": 17.19}, {"smiles": "Cn1c(C2CC2)nc2cc(NC(=O)C3CC=CC3)ccc21", "Percent Effect": -5.037}, {"smiles": "CC(C)c1noc(CN2CCN(C(=O)c3cc(Cl)ccc3F)CC2)n1", "Percent Effect": 113.5}, {"smiles": "O=C(CC1CCCC1)N[C@H]1CN(Cc2c[nH]cn2)C[C@@H]1C1CC1", "Percent Effect": -0.5907}, {"smiles": "CNS(=O)(=O)Cc1ccc(CNc2ccc(C#N)cn2)cc1", "Percent Effect": 0.03552}, {"smiles": "Cc1cnn(CCNC(C)C(=O)NCCc2cccs2)c1", "note": "(centres undefined)", "Percent Effect": 5.747}, {"smiles": "Cc1nc2c(c(N3CCN(c4ncccc4C(N)=O)CC3)n1)CCNC2", "Percent Effect": -20.98}, {"smiles": "CCC(=O)Nc1cc(Br)cnc1OCC(F)(F)F", "Percent Effect": -13.83}, {"smiles": "CC1=C(C(=O)NCCc2n[nH]c3c2CCCC3)C(C)NC(=O)N1", "note": "(centres undefined)", "Percent Effect": 140.8}, {"smiles": "Cc1cccc(N2CCOCC3(C2)CN(c2cnn(C)c2)C(=O)CO3)n1.O=C(O)C(F)(F)F", "note": "(centres undefined)", "Percent Effect": 85}, {"smiles": "CN(CC(N)=O)S(=O)(=O)c1ccc(F)cc1F", "Percent Effect": -1.274}, {"smiles": "CN(C)C(=O)Cc1nc(CN2CCCC2Cn2cncn2)cs1", "note": "(centres undefined)", "Percent Effect": -5.183}, {"smiles": "CC(CN1CCCC1=O)NC(=O)c1cc(-c2cccc(Cl)c2)no1", "note": "(centres undefined)", "Percent Effect": -44.82}, {"smiles": "CCN(Cc1cccs1)C(=O)c1ccc(=O)n(C)c1", "Percent Effect": 17.88}, {"smiles": "CCOCCN1CCn2c(C)nnc2C1", "Percent Effect": 4.517}, {"smiles": "CCC1=N[C@@]2(CC[C@@H]3CN(CC(C)C)C[C@@H]32)C(=O)N1.O=C(O)C(F)(F)F", "Percent Effect": -10.58}, {"smiles": "CC(C)c1ocnc1C(=O)Nc1cccc(Cn2ccccc2=O)c1", "Percent Effect": 74.78}, {"smiles": "O=C(C[C@H]1[C@H]2CN(C(=O)CO)C[C@@H]12)Nc1cccnc1", "Percent Effect": 10.82}, {"smiles": "O=C(c1cccnc1SCc1ccccc1)N1CC[C@@H](O)C1", "Percent Effect": 159.2}, {"smiles": "CC1(C)[C@H](Cc2cc(CN3CCCCC3)on2)C[C@@H]1NS(C)(=O)=O", "Percent Effect": -2.638}, {"smiles": "CN(C(=O)C1CC(=O)N(CCc2ccccc2)C1)c1nccs1", "note": "(centres undefined)", "Percent Effect": 3.016}, {"smiles": "CCOc1ccccc1NC(=O)Nc1cc(N2CCCC2)ncn1", "Percent Effect": -20.57}, {"smiles": "Cc1cc(C)n(CC2CN(Cc3nc(C4CC4)no3)CCO2)n1", "note": "(centres undefined)", "Percent Effect": 104.8}, {"smiles": "CC1COCCN1Cc1nc(C(C)(C)C)no1", "note": "(centres undefined)", "Percent Effect": 110.8}, {"smiles": "COc1ccc(N2CCCN(CC(=O)N3CCNC(=O)C3)CC2)cc1", "Percent Effect": -7.971}, {"smiles": "Cc1nc(C)c(CN2CCC(N(C)Cc3noc(C4CC4)n3)C2)s1", "note": "(centres undefined)", "Percent Effect": 84.99}, {"smiles": "O=C1CC2(CCN(CCCF)CC2)CN1Cc1cc(F)cc(F)c1", "Percent Effect": 93.67}, {"smiles": "CN(C)c1nc2c(c(N(C)C)n1)CCN(C(=O)CN1C[C@@H]3CC[C@H]1C3)C2", "Percent Effect": -4.711}, {"smiles": "COC[C@]1(O)CCN(C(=O)c2cccc(CN(C)C)c2)CC1(C)C", "Percent Effect": 2.502}, {"smiles": "NC(=O)N1CCCC(C(=O)N2CCN(c3nsc4ccccc34)CC2)C1", "note": "(centres undefined)", "Percent Effect": 111.8}, {"smiles": "CC(=O)c1ccc(C(=O)Nc2ccnc(N(C)C)n2)cc1", "Percent Effect": -0.9205}, {"smiles": "Cc1noc([C@H]2CC[C@@H]3[C@@H](CCN3S(C)(=O)=O)O2)n1", "Percent Effect": 5.645}, {"smiles": "Cn1ncc2cnn(CC(O)COCc3ccccc3Cl)c2c1=O", "note": "(centres undefined)", "Percent Effect": -6.755}, {"smiles": "CCN(C(=O)CN1CCC(c2cc3ccccc3[nH]2)CC1)C1CC1", "Percent Effect": -6.072}, {"smiles": "Cc1cnc(CNC(=O)[C@@H]2CC[C@@H]3[C@@H](CCN3Cc3ccco3)O2)cn1", "Percent Effect": -4.994}, {"smiles": "Cn1cnnc1C1CCCN(C(=O)NCCc2ccccn2)C1", "note": "(centres undefined)", "Percent Effect": -4.673}, {"smiles": "CN1CCC(Cc2noc(-c3cn(Cc4ccc(F)cc4)nn3)n2)CC1", "Percent Effect": -9.878}, {"smiles": "Cc1nc(-c2c(C)noc2C)cc(C2CCN(CC(=O)N(C)C)CC2)n1", "Percent Effect": 77.89}, {"smiles": "CC(C)n1cnnc1CN(C)Cc1ccoc1", "Percent Effect": 9.92}, {"smiles": "Cc1ccc(N2CCC3(CCN(Cc4csc(C)n4)C3=O)C2)nn1", "note": "(centres undefined)", "Percent Effect": 95.91}, {"smiles": "CN1[C@H](CO)C[C@H](CNCc2ccc(Cl)c(F)c2)[C@@H]1c1ccccc1F", "Percent Effect": -19.47}, {"smiles": "O=C(NCC1CCCO1)c1coc(Cn2cnc3ccccc32)n1", "note": "(centres undefined)", "Percent Effect": 1.583}, {"smiles": "COc1cc(S(=O)(=O)N2CCCc3ccccc32)cc(C(=O)O)c1OC", "Percent Effect": 4.14}, {"smiles": "C[C@@H]1CN(C(=O)Cn2ccc3ncccc3c2=O)C[C@H](C)O1", "Percent Effect": -28.32}, {"smiles": "Cn1cnc(S(=O)(=O)N2CCOCC2)c1Cl", "Percent Effect": -4.923}, {"smiles": "Clc1ccc2nc(N3CCC(NCCCC4CCOC4)CC3)sc2c1", "note": "(centres undefined)", "Percent Effect": 5.411}, {"smiles": "O=C(C1CC1)N1C[C@H]2CCCN(S(=O)(=O)c3ccc4c(c3)CCC4)[C@H]2C1", "Percent Effect": 109.7}, {"smiles": "O=C(CC1CCCC1)N1CCC(c2noc(-c3ccccn3)n2)CC1", "Percent Effect": 138.8}, {"smiles": "CCC(CC)C(=O)N1CCC2(C1)CN(c1ccccc1)C(=O)CN2C.O=C(O)C(F)(F)F", "note": "(centres undefined)", "Percent Effect": -2.96}, {"smiles": "Fc1cccc(N2CCCC3(CN(Cc4ccccn4)CCO3)C2)c1.O=C(O)C(F)(F)F.O=C(O)C(F)(F)F.O=C(O)C(F)(F)F", "note": "(centres undefined)", "Percent Effect": -3.088}, {"smiles": "O=C(NCCSC1CCCC1)c1ccc(F)cc1F", "Percent Effect": 11.89}, {"smiles": "CCN(C(c1cccnc1)c1ccc2c(c1)CCC2)S(C)(=O)=O", "note": "(centres undefined)", "Percent Effect": -0.855}, {"smiles": "CN1CCCC2(CC1)CCN(C(=O)CCc1ccccc1F)CC2", "Percent Effect": -19.97}, {"smiles": "Cc1noc(C)c1C(=O)NCC1CCCCN1Cc1ccccc1", "note": "(centres undefined)", "Percent Effect": 1.84}, {"smiles": "Cc1nc(C(C)C)sc1C(=O)NCCn1ccnc1", "Percent Effect": 18.45}, {"smiles": "CN(C)C(=O)c1ccc(NCCNc2ccc3ccccc3n2)nc1", "Percent Effect": -5.082}, {"smiles": "Cc1sc(Br)cc1S(=O)(=O)NCc1ccccn1", "Percent Effect": -26.2}, {"smiles": "COc1ncnc2c1CCN(C(=O)NCc1cccnc1)CC2.O=C(O)C(F)(F)F", "Percent Effect": 5.156}, {"smiles": "CCOC[C@@]12CCC[C@@H]1CN(C(=O)c1ccc(OC)cc1)C2", "Percent Effect": 116.5}, {"smiles": "CN1CC(C(=O)N(C)Cc2cc(-c3cccnc3)no2)NC1=O", "note": "(centres undefined)", "Percent Effect": -3.484}, {"smiles": "CC(C)OCCCNC(=O)CN1CCC(N2CCN(C)C2=O)CC1", "Percent Effect": -1.952}, {"smiles": "Cc1cccnc1CN1CCN(C(=O)CCn2ccccc2=O)CC1", "Percent Effect": -35.18}, {"smiles": "O=S(=O)(Nc1ncccc1F)c1cc(Cl)cc2c1OCC2", "Percent Effect": -5.525}]}]}
